Most compounds without a hit are left out; they make up all but 6.3% or so of the library.
NADH coupling: blocks coupling enzymes of NAD/NADH assays; coupled PK/LDH NADH assays, four targets; IC50, µM (top dose mostly 10 µM), for the others: at the top dose inhibition; actives 0.02% (n = 65,000);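 active = single-dose screening hits from any of four coupled enzyme assays that gave an IC50 when retested across doses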;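 note: the DPM-DC format reads NADH fluorescence rather than 340 nm absorbance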
Spn DPM-DC inh: blocks S. pneumoniae diphosphomevalonate decarboxylase; purified DPM-DC, PK/LDH coupled NADH fluorescence; calls only at 10 µM; actives 0.49% (n = 65,000);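 active = the 320 compounds with the highest percent inhibition in the single-dose primary screen, excluding strongly autofluorescent ones, cut at about 32% in these data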;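 note: kinetic rate of NADH fluorescence loss reporting ADP formed by the decarboxylase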
Autofluor 339: intrinsic fluorescence of library compounds, ex339/em460 – biochemical, MLSMR library, data from DPM-DC assay, artefact control, profiling panel; actives 5.5% (n = 65,000); fluorescence fold increase at 10 µM; compound autofluorescence, ex339/em460 nm, NADH buffer; hits give high values; 1 = no-compound wells, NADH background;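 active = at 10 µM, mean starting fluorescence two-fold or more over control wells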;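 note: signal is the first read of a kinetic run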
Abs 340nm: compounds absorbing at 340 nm. fold change at 10 µM. compound absorbance at 340 nm, fold over control. AID 708. 65,000 tested, under 10 active;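 active = at 10 µM dose, initial 340 nm absorbance at least 2 fold that of control wells; inactive = change under 2 fold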;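 note: initial absorbance extrapolated from kinetic A340 decline of NADH oxidation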
MK inhibit: blocks S. pneumoniae mevalonate kinase. purified MK, PK/LDH-coupled NADH absorbance 340 nm. inhibition, % at 10 µM. actives 0.48% (n = 65,000);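 active = ranked among the strongest by inhibition in the single 10 µM screen, a fixed top-ranked set picked for dose follow-up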
PMK inhibit: S. pneumoniae PMK inhibition; purified PMK, PK/LDH-coupled NADH absorbance 340 nm; inhibition, % at 10 µM; actives 0.49% (n = 65,000); AID 539;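 active = top-ranked compounds by inhibition in the single 10 µM screen, taking a fixed number of the strongest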;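 note: 0% = full reaction with DMSO carrier and 100% = background rate without enzyme reaction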
* marks the source's active call; other numbers are inactive results; i = inactive; . = no result given; + = active, no number; [ ] = remark or other dose.

SMILES	NADH coupling	Spn DPM-DC inh	Autofluor 339	Abs 340nm	MK inhibit	PMK inhibit
Nc1c(C(=O)NCc2ccco2)c2nc3ccccc3nc2n1CCN1CCCCC1	3%	.	2.3*	1.1	1	4
COc1ccc(-c2cc(C(F)(F)F)n3nc(C(=O)N4CCC5(CC4)OCCO5)cc3n2)cc1OC	23%	+	1.6	1.2	5	9
CCCOC(=O)COc1cc(C)cc2oc(=O)c3c(c12)CCC3	6%	.	2.2*	1	5	6
CC1(C)NCCN2C(=O)CSC21 (centres undefined)	3%	i	1.1	1	9	0
CC[C@@H](CO)NC(=O)[C@@H]1C=C2c3cccc4c3c(cn4C)C[C@H]2N(C)C1	4%	.	2.5*	1	7	3
CC(c1ccc(F)cc1)n1cc(C(=O)NCc2ccc3c(c2)OCO3)nn1 (centres undefined)	2%	i	1.1	1.1	5	0
CCOC(=O)c1c(-c2ccc(OC)cc2)oc2ccc(OC(=O)N(C)C)cc12	6%	.	3.8*	1.1	1	11
CC(=O)C1C2c3ccccc3OC1(C)N=c1s/c(=C/c3cn(C)nc3C)c(=O)n12 (centres undefined)	4%	i	1.1	1.3	1	10
CCCNC(=O)c1c(N)n(Cc2ccc3c(c2)OCO3)c2nc3ccccc3nc12	3%	.	2.1*	0.99	8	14
CCC(=NCCO)c1c(O)n(-c2ccc(Cl)cc2)c(=O)[nH]c1=O	2%	i	1.1	0.98	6	0
COc1ccc(Cn2c(N)c(C(=O)NCc3ccco3)c3nc4ccccc4nc32)cc1OC	7%	.	3.7*	1	7	6
Cc1cc(OCC(=O)O)c2c3c(c(=O)oc2c1)CCCC3	3%	.	2.5*	1	8	1
Oc1ccc(Br)cc1CN1CCN(c2ccccc2)CC1	1%	i	1.1	1	3	0
COc1ccc(C2=NCC(=O)N(CC(=O)NCc3ccco3)c3sc4c(c32)CCCC4)cc1OC	5%	i	1	1	0	15
OC1(c2ccccc2F)CC2CCC(C1)N2CCN1CCOCC1 (centres undefined)	4%	i	1.1	0.99	8	3
O=c1c2ccccc2[se]n1-c1ccccc1	56µM*	+	1.1	1.1	72*	100*
Cc1cc(C)c(C(=O)CN2CCOCC2)c(C)c1	3%	i	1	0.99	11	9
CC(C)(C)n1c(O)c(C=Nc2ccc3c(c2)CCC3)c(=O)[nH]c1=O	12%	i	2.1*	1.1	0	10
COc1cccc(-n2c(C)nc3ccccc3c2=O)c1	4%	i	1.1	1	2	9
COc1ccc(-n2c(O)c(C(C)=NCCN3CCNCC3)c(=O)[nH]c2=O)cc1	7%	i	1.1	1	14	7
Cc1cc(OCC(=O)Nc2c(C)n(C)n(-c3ccccc3)c2=O)c2c3c(c(=O)oc2c1)CCC3	7%	i	2.1*	1.1	2	10
CN1C[C@H](CNC(=O)OCc2ccccc2)C[C@@H]2c3cccc4c3c(cn4C)C[C@H]21	3%	i	1.1	0.98	6	5
O=P(c1ccccc1)(c1ccccc1)N1CCCCC1	3%	i	1.1	1	1	7
CC(=Nc1ccc2c(c1)CCC2)c1c(O)n(C)c(=O)n(C)c1=O	1%	i	1.1	1.1	0	3
CCOC(=O)c1cc2c(cn1)[nH]c1ccccc12	6%	+[fluoresces]	2.2*	0.98	9	9
CNCCc1nc(N)n[nH]1	3%	i	1.1	1	9	1
COc1cc(C)c(CN2CCN(c3ccccc3)CC2)cc1C	19%	i	1.1	1.1	49*	8
